Source: the supplement of paper PMC10849652
About 7,900 targets were measured; listed, in parts, are those with a hit and a random draw of the rest. About 0.6% of all pairs of compound and target were hits.

How the values were obtained:
Experiment in all cases: log2 fold change, soluble protein after heating vs DMSO (PISA); higher = thermal stabilisation; K562 cells, 10 uM, 30 min; active = over 0.2 and 3.5 SD of the protein, either way, in both replicates (recomputed)
[1] = compound: COC1=CC=C(C=C1)CN2C=CC3=C2C=C(C=C3)C(=O)NO
In short: (§1)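 Values are thermal stability changes relative to control samples and are taken from duplicates. They are stated as log2 fold changes. Before quantification by TMTpro 16plex LC-MS/MS with equalised channel sums, K562 cells at 2×10^6 cells/mL were treated with 10 μM compound for 30 min, heated in aliquots for 3 min across 48°C-58°C, pooled, extracted in PBS with 0.5% NP-40 at 4°C, and centrifuged at 21,000xg for 90 min to give the soluble supernatant.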

filanesib = compound: CON(C)C(=O)N1N=C(c2cc(F)ccc2F)S[C@@]1(CCCN)c1ccccc1 [filanesib]
In short: as §1

zotarolimus = compound: CO[C@H]1C[C@@H]2CC[C@@H](C)[C@@](O)(O2)C(=O)C(=O)N2CCCC[C@H]2C(=O)O[C@H]([C@H](C)C[C@@H]2CC[C@H](n3cnnn3)[C@H](OC)C2)CC(=O)[C@H](C)/C=C(\C)[C@@H](O)[C@@H](OC)C(=O)[C@H](C)C[C@H](C)/C=C/C=C/C=C/1C [zotarolimus]
In short: as §1

idasanutlin = compound: COc1cc(C(=O)O)ccc1NC(=O)[C@@H]1N[C@@H](CC(C)(C)C)[C@](C#N)(c2ccc(Cl)cc2F)[C@H]1c1cccc(Cl)c1F [idasanutlin]
In short: as §1

alisertib = compound: COc1cc(Nc2ncc3c(n2)-c2ccc(Cl)cc2C(c2c(F)cccc2OC)=NC3)ccc1C(=O)O [alisertib]
In short: as §1

[2] = compound: COc1cc2nc(-c3cc(F)ccc3O)nc(N[C@@H]3CNC[C@H]3C(C)(C)O)c2cc1OC
In short: as §1

gefitinib = compound: COc1cc2ncnc(Nc3ccc(F)c(Cl)c3)c2cc1OCCCN1CCOCC1 [gefitinib]
In short: as §1

[3] = compound: COc1cccc2cc(-c3nc([C@H]4CC[C@H](C(=O)O)CC4)n4ncnc(N)c34)[nH]c12
In short: as §1

lapatinib = compound: CS(=O)(=O)CCNCc1ccc(-c2ccc3ncnc(Nc4ccc(OCc5cccc(F)c5)c(Cl)c4)c3c2)o1 [lapatinib]
In short: as §1

pictilisib = compound: CS(=O)(=O)N1CCN(Cc2cc3nc(-c4cccc5[nH]ncc45)nc(N4CCOCC4)c3s2)CC1 [pictilisib]
In short: as §1

[4] = compound: CS(=O)(=O)c1ccc(-c2cnc(N)c(C(=O)Nc3ccccc3)n2)cc1
In short: as §1

crizotinib = compound: C[C@@H](Oc1cc(-c2cnn(C3CCNCC3)c2)cnc1N)c1c(Cl)ccc(F)c1Cl [crizotinib]
In short: as §1

[5] = compound: C[C@@H]1COCCN1C2=NC(=NC(=C2)C3(CC3)S(=O)(=O)C)C4=C5C=CNC5=CC=C4
In short: as §1

[6] = compound: C[C@H](C1=CC=C(C=C1)C(=O)NC2=C3C=CNC3=NC=C2)N
In short: as §1

duvelisib = compound: C[C@H](Nc1ncnc2nc[nH]c12)c1cc2cccc(Cl)c2c(=O)n1-c1ccccc1 [duvelisib]
In short: as §1

gandotinib = compound: Cc1cc(Nc2cc(CN3CCOCC3)c3nc(C)c(Cc4ccc(Cl)cc4F)n3n2)n[nH]1 [gandotinib]
In short: as §1

tozasertib = compound: Cc1cc(Nc2cc(N3CCN(C)CC3)nc(Sc3ccc(NC(=O)C4CC4)cc3)n2)n[nH]1 [tozasertib]
In short: as §1

[7] = compound: Cc1cc(SCc2sc(-c3ccc(C(F)(F)F)cc3)nc2C)ccc1OCC(=O)O
In short: as §1

doramapimod = compound: Cc1ccc(-n2nc(C(C)(C)C)cc2NC(=O)Nc2ccc(OCCN3CCOCC3)c3ccccc23)cc1 [doramapimod]
In short: as §1

ispinesib = compound: Cc1ccc(C(=O)N(CCCN)[C@@H](c2nc3cc(Cl)ccc3c(=O)n2Cc2ccccc2)C(C)C)cc1 [ispinesib]
In short: as §1

Measured: log2 fold change

PSMC3 (UniProt P17980)
Chain of UniProt P17980 (P17980 whole entry, looked up): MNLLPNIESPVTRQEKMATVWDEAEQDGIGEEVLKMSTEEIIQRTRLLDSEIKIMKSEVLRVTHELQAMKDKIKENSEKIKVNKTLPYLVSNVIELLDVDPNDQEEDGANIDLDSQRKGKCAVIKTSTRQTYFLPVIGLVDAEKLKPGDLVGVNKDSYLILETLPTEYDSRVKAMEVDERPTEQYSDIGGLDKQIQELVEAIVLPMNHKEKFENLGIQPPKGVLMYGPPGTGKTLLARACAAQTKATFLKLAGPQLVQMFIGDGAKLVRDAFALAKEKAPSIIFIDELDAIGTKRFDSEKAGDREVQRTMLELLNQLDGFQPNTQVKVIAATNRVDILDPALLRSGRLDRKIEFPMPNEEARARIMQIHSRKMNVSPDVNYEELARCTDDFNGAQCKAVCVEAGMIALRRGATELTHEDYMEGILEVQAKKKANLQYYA
inactive: [1] -0.035 | filanesib 0.043 | zotarolimus 0.001 | idasanutlin 0.045 | alisertib -0.056 | [2] -0.015 | gefitinib -0.045 | [3] -0.038 | lapatinib 0.047 | pictilisib 0.013 | [4] 0.002 | crizotinib 0.012 | [5] -0.098 | [6] 0.067 | duvelisib -0.048 | gandotinib 0.027 | tozasertib 0.024 | [7] 0.011 | doramapimod 0.017 | ispinesib -0.024

PPIL4 (UniProt Q8WUA2)
Chain of UniProt Q8WUA2 (Q8WUA2 whole entry, looked up): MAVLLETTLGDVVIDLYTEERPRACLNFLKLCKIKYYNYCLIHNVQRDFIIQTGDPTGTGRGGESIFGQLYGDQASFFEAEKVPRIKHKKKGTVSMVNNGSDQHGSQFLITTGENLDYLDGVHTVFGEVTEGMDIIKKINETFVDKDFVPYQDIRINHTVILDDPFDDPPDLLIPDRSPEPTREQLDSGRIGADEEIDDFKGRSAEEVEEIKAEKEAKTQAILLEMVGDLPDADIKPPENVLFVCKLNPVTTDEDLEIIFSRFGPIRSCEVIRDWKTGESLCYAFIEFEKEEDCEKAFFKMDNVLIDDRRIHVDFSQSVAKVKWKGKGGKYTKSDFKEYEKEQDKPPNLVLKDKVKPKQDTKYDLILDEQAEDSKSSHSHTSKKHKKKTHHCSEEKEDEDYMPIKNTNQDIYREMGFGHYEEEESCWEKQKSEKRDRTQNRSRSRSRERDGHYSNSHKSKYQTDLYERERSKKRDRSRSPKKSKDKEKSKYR
inactive: [1] -0.001 | filanesib 0.116 | zotarolimus 0.032 | idasanutlin 0.101 | alisertib -0.003 | [2] 0.015 | gefitinib 0.002 | [3] -0.005 | lapatinib 0.02 | pictilisib 0.018 | [4] -0.022 | crizotinib -0.013 | [5] 0.027 | [6] -0.01 | duvelisib 0.025 | gandotinib 0 | tozasertib -0.026 | [7] 0.021 | doramapimod 0.019 | ispinesib -0.017

PHKA2 (UniProt P46019)
Chain of UniProt P46019 (P46019 whole entry, looked up): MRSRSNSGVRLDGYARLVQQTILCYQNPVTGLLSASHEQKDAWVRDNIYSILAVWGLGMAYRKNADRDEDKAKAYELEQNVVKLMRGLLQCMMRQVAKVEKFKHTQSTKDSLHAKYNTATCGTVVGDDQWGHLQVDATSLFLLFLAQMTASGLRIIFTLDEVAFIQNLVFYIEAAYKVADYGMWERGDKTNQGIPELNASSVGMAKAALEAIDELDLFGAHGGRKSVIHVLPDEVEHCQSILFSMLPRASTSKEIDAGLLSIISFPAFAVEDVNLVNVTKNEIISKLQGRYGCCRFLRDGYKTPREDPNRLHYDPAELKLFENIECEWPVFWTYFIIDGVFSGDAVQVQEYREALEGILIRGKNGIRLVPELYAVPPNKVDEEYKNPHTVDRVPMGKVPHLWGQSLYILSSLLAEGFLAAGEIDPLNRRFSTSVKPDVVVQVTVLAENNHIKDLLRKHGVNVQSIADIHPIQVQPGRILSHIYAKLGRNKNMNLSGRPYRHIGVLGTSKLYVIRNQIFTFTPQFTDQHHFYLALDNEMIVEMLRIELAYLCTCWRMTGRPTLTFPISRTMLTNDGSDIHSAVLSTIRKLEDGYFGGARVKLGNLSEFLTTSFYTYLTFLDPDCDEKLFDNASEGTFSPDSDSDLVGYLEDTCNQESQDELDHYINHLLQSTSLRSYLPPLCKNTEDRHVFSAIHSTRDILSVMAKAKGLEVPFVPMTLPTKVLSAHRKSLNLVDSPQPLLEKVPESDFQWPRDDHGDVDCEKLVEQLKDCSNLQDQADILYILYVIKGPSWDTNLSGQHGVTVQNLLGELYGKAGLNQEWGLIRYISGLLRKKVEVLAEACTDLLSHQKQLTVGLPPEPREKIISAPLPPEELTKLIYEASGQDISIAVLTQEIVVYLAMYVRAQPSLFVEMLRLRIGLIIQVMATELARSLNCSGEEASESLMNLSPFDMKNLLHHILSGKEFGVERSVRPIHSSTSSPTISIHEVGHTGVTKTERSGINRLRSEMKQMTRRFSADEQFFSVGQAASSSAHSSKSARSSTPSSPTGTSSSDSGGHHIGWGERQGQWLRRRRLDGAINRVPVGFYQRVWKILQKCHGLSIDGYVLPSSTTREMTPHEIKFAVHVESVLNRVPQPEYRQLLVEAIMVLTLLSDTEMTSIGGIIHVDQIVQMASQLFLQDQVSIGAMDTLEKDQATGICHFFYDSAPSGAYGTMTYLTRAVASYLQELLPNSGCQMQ
inactive: [1] -0.17 | filanesib -0.055 | zotarolimus 0.022 | idasanutlin -0.104 | alisertib -0.067 | [2] 0.064 | gefitinib -0.006 | [3] 0.025 | lapatinib -0.037 | pictilisib 0.078 | [4] -0.247 | crizotinib -0.076 | [5] 0.051 | [6] -0.108 | duvelisib 0.022 | gandotinib -0.083 | tozasertib -0.052 | [7] 0.071 | doramapimod 0.053 | ispinesib -0.013

PSMC1 (UniProt P62191)
Chain of UniProt P62191 (P62191 whole entry, looked up): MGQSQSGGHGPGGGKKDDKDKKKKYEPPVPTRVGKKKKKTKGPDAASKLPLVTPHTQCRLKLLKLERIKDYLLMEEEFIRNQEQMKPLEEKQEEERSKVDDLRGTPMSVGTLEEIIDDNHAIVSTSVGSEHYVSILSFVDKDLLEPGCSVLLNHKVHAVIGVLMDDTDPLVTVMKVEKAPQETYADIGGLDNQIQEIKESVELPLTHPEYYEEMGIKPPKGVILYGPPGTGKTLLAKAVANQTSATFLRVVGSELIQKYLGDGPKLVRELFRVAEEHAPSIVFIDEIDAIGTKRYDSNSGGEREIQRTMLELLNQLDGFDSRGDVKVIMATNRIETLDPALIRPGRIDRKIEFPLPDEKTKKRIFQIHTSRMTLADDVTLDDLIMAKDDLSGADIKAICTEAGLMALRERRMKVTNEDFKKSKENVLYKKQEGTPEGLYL
inactive: [1] -0.062 | filanesib 0.03 | zotarolimus -0.013 | idasanutlin 0.009 | alisertib -0.049 | [2] -0.018 | gefitinib -0.05 | [3] -0.015 | lapatinib 0.054 | pictilisib -0.006 | [4] 0.011 | crizotinib 0.023 | [5] -0.072 | [6] 0.073 | duvelisib -0.047 | gandotinib 0.06 | tozasertib 0.039 | [7] 0.01 | doramapimod 0.033 | ispinesib -0.036

PCYT1B (UniProt Q9Y5K3)
Chain of UniProt Q9Y5K3 (Q9Y5K3 whole entry, looked up): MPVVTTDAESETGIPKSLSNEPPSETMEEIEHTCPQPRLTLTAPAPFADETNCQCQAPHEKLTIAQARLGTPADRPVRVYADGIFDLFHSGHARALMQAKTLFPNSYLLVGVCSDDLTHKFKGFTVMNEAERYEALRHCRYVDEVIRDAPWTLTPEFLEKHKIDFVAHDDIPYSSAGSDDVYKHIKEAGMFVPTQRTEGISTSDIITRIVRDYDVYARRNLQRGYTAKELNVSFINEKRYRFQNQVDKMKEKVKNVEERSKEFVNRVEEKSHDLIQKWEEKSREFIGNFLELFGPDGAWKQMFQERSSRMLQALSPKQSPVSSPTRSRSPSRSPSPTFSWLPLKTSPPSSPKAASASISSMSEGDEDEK
inactive: [1] 0.005 | filanesib 0.026 | zotarolimus 0 | idasanutlin -0.029 | alisertib -0.156 | [2] 0.131 | gefitinib -0.051 | [3] 0.018 | lapatinib -0.019 | pictilisib -0.12 | [4] -0.008 | crizotinib -0.109 | [5] 0.147 | [6] -0.109 | duvelisib -0.019 | gandotinib -0.088 | tozasertib 0.024 | [7] 0.044 | doramapimod -0.036 | ispinesib 0.12

PRPF4B (UniProt Q13523)
Chain of UniProt Q13523 (Q13523 whole entry, looked up): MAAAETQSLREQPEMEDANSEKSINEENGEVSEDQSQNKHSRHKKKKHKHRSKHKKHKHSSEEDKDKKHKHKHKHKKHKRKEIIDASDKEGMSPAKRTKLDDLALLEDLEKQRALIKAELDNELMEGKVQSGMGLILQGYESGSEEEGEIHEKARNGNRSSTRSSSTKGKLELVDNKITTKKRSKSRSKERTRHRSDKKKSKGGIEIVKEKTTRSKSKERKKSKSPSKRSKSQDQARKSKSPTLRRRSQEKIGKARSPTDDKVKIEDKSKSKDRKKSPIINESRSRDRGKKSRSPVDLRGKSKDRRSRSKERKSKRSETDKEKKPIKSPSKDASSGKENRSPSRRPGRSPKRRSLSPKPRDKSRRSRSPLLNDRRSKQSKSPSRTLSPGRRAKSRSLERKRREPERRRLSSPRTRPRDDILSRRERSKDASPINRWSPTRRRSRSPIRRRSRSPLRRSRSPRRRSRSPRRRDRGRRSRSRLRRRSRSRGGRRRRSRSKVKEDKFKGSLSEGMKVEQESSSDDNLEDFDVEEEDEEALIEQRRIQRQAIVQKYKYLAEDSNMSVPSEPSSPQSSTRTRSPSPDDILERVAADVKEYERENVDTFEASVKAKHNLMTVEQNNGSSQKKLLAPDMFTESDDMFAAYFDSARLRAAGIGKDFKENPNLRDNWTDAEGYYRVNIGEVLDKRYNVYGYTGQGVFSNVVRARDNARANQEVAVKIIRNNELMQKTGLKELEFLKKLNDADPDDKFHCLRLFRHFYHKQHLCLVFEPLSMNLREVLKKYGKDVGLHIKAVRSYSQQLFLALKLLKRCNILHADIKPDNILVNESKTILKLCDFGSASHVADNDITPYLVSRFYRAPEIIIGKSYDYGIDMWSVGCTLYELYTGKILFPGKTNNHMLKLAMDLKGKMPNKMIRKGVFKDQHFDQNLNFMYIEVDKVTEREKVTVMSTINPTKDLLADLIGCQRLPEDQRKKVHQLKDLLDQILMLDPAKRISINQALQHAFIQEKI
inactive: [1] -0.024 | filanesib 0.253 | zotarolimus 0.187 | idasanutlin 0.164 | alisertib -0.047 | [2] -0.1 | gefitinib -0.023 | [3] 0.003 | lapatinib 0.19 | pictilisib 0.097 | [4] 0.024 | crizotinib -0.006 | [5] -0.025 | [6] -0.089 | duvelisib -0.081 | gandotinib 0.007 | tozasertib 0.062 | [7] 0.01 | doramapimod 0.044 | ispinesib 0.082

POLR2I (UniProt P36954)
inactive: [1] -0.012 | filanesib 0.041 | zotarolimus -0.017 | idasanutlin 0.029 | alisertib 0.061 | [2] 0.076 | gefitinib -0.003 | [3] 0.062 | lapatinib -0.006 | pictilisib -0.041 | [4] 0.003 | crizotinib 0.334 | [5] 0.052 | [6] 0.001 | duvelisib 0.085 | gandotinib 0.336 | tozasertib -0.086 | [7] -0.032 | doramapimod -0.047 | ispinesib 0.127

PCBP2 (UniProt F8VRH0)
inactive: [1] 0.139 | filanesib 0.107 | zotarolimus 0.013 | idasanutlin 0.218 | alisertib 0.305 | [2] -0.34 | gefitinib 0.055 | [3] -0.21 | lapatinib 0.06 | pictilisib -0.231 | [4] -0.181 | crizotinib -0.075 | [5] -0.22 | [6] -0.267 | duvelisib -0.299 | gandotinib 0.013 | tozasertib -0.055 | [7] 0.074 | doramapimod -0.225
